Consider 40 compounds from PubChem BioAssay (Tox21).

Inconclusive results are not listed. A call without a number means that no potency is given here. Active and inactive are the calls of the source. Calls come from the whole dose curve; as a rule, active = well fitted cell-killing curve with a large enough effect in the repeat runs; inconclusive = weak or mixed curves, or effect the other way; inactive = no such curve, though single readings can be large or run the other way.
Potency is the fitted concentration of half-maximal effect.

The test in a line: qHTS assay to identify small molecule agonists of the estrogen receptor alpha (ER-alpha) signaling pathway in the presence of an antagonist - cell viability counter screen (AID 1259386).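 Note: cells exposed to compounds for 22 h at 37 °C before the viability read; nearly all actives have a fitted effect of over 30% in size.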 The following applies: VM7Luc4E2 viability, CellTiter-Fluor fluorescence, 22 h; series mostly up to 92.4 µM. The source says:
National Center for Advancing Translational Sciences [NCATS]
NIH Chemical Genomics Center [NCGC]
U.S. Environmental Protection Agency [EPA]
National Institutes of Environmental Health Sciences [NIEHS]
National Toxicology Program [NTP]
U.S. Food and Drug Administration [FDA]
Estrogen receptor (ER), a member of nuclear hormone receptor plays an important role in development, metabolic homeostasis and reproduction. Two subtypes of ER, ER-alpha and ER-beta, have similar expression patterns with some uniqueness in both types. Endocrine disrupting chemicals (EDCs) and their interactions with steroid hormone receptors like ER causes disruption of normal endocrine function. Therefore, it is important to understand the effect of environmental chemicals in ER signaling pathway. For identifying ER agonists, VM7Luc4E2 cell line has been used in the current assay.
VM7Luc4E2 cell line (provided by Denison MS, University of California) endogenously expresses full-length ER-alpha and is stably transfected with a plasmid containing four estrogen responsive elements (ERE) upstream of a luciferase reporter gene. This current screening for measuring luciferase reporter gene activity using VM7Luc4E2 cells against Tox21 10K library collection is a confirmation study on agonist mode screening in presence of ER-antagonist (ICI-182,780) at 10.0nM final concentration. The cytotoxicity of the compounds was tested in parallel by measuring the cell viability using CellTiter-Fluor assay system (Promega, Madison, WI) in the same wells.
Tox21 Assay Protocol Summary:
VM7Luc4E2 cells were cultured in phenol red free assay medium containing 10% charcoal stripped FBS for 5 days prior to the assay. The cells were dispensed at 4,000 cells in 4uL of assay medium per well into white wall/solid-bottom 1536-well plates (Corning Life Sciences, Corning, NY) using a Multidrop Combi (Thermo Fisher Scientific Inc., Waltham, MA) dispenser. After the assay plates were incubated at 37C and 5% CO2 for 24hr, 1uL of 10.0nM (final concentration) ICI-182,780 or assay buffer was added using two separate tips of Flying Reagent Dispenser (FRD, Aurora Discovery, San Diego, CA). Then 23nL of compounds dissolved in DMSO at 15 concentrations and positive controls or DMSO only was transferred to the assay plates by a Pintool station (Wako, San Diego, CA). The assay plates were incubated at 37C and 5% CO2 for 22hr. After 21hr incubation at 37C, 1uL/well CellTiter-Fluor reagent (Promega Corporation, Madison, WI) was added to each well using FRD and after 1hr incubation at 37C and 5% CO2, the fluorescence signal was measured on ViewLux plate reader (PerkinElmer, Shelton, CT).
(In general: qHTS replaces the single test concentration by a dilution series.)
With `OC[P+](CO)(CO)CO`, the Potency result was “inactive”.

`CN(C1CCCCC1)C1CCCCC1`: the Potency entry is “inactive”.

`CCOC(=O)C1OC1(C)c1ccccc1` (stereo not given): the Potency result was “inactive”.

As to `C1CCNCC1`, the Potency result is “inactive”.

For `COc1cc(CC(C)N)c(OC)cc1Br` (stereo not given), the Potency entry is “inactive”.

Take `Nc1ccccc1C(=O)OCCc1ccccc1`: the Potency result was “inactive”.

On to `O=C(O)c1ccc(=O)[nH]c1`, for which the Potency entry is “inactive”.

As to `CCC1(CC)C(=O)NC(=O)NC1=O`, the Potency result was “inactive”.

Take `C[C@H]1O[C@H](OC2[C@@H](O)[C@@H](O)C(O)[C@H](O)[C@H]2O)[C@@H](N)C[C@@H]1N=C(N)C(=O)O` (stereo not given in full): the Potency entry is “inactive”.

As to `O=C(O)C(F)(F)C(F)(F)C(F)(F)C(F)(F)C(F)(F)C(F)(F)C(F)(F)C(F)(F)F`, the Potency entry was “inactive”.

Take `C#C[C@]1(O)CC[C@H]2[C@@H]3CCC4=CC(=O)CCC4=C3C=C[C@@]21CC`: the Potency entry was “inactive”.

`CC(C)(C)CC(C)(C)c1ccc(O)cc1`: the Potency entry is “inactive”.

On to `CC(C)(C)N(NC(=O)c1ccc(Cl)cc1)C(=O)c1ccccc1`, for which the Potency is 4.83 µM (active).

As to `O=S(=O)(c1ccccc1)c1ccccc1`, the Potency entry is “inactive”.

Turning to `OCCCl`, the Potency result is “inactive”.

Consider `COC(=O)Cc1ccccc1`, for which the Potency entry was “inactive”.

Turning to `C1CS1`, the Potency entry was “inactive”.

For the compound `COCc1cnc(C2=NC(C)(C(C)C)C(=O)N2)c(C(=O)O)c1` (stereo not given), the Potency result was “inactive”.

Turning to `CCOP(=S)(S)OCC`, the Potency result was “inactive”.

In the case of `CCCCCCCCCCCC[N+](C)(C)CCOc1ccccc1`, the Potency result is “inactive”.

On to `CCCCC(CC)COC(=O)c1c(Br)c(Br)c(Br)c(Br)c1C(=O)OCC(CC)CCCC` (stereo not given), for which the Potency entry was “inactive”.

On to `CCCBr`, for which the Potency entry was “inactive”.

As for `CCC1(C2=NCCN2)Cc2ccccc2O1` (stereo not given), the Potency result was “inactive”.

As for `CCCCC(CC)CO[N+](=O)[O-]` (stereo not given), the Potency result is “inactive”.

Take `Cc1ccc(N)c(C)c1`: the Potency result was “inactive”.

Consider `FC(F)OC(F)(F)C(F)Cl` (stereo not given), for which the Potency entry is “inactive”.

Take `CCC[N+](CCC)(CCC)CCC`: the Potency entry was “inactive”.

On to `SCc1ccccc1`, for which the Potency entry is “inactive”.

In the case of `N#CC1(N=NC2(C#N)CCCCC2)CCCCC1`, the Potency entry was “inactive”.

Turning to `NP(N)(=O)NC(=O)c1ccc(F)cc1`, the Potency entry was “inactive”.

For the compound `C[C@H](N)[C@H](O)c1ccc(O)c(O)c1`, the Potency result was “inactive”.

For the compound `c1ccc2c(c1)sc1ccccc12`, the Potency entry was “inactive”.

Take `C=CCOCC1CO1` (stereo not given): the Potency result is “inactive”.

As for `CC(C)(C)OOC(C)(C)CCC(C)(C)OOC(C)(C)C`, the Potency result is “inactive”.

For the compound `CCCCCBr`, the Potency result is “inactive”.

On to `CC1(C)CC(=O)CC(C)(C)N1[O]`, for which the Potency entry was “inactive”.

Take `CC(C)(C)NCC(O)c1ccccc1Cl` (stereo not given): the Potency result is “inactive”.

Take `Oc1cccc(Cl)c1`: the Potency result was “inactive”.

Regarding `CC(Cl)C(=O)O` (stereo not given), the Potency entry is “inactive”.

On to `CC(C)(C#N)C(C)(C)C#N`, for which the Potency entry was “inactive”.
